Assay outcomes as filed in PubChem.
Only some compounds are listed: those with a hit (about 13% of all), similar ones and a draw of the others.
LASV entry inh = qHTS for Inhibitors of binding or entry into cells for Lassa Virus | Potency, µM (highest dose often 37.9 µM), actives largely listed as inhibitors | actives 1.2% (n = 300,000) | AID 540256, 2011 | Lassa virus pseudotype entry inhibition, cell reporter; calls by dose curve; tested in HEK293 cells; note: nearly all actives have a fitted effect of over 50% in size
FMDV inh = High Throughput Screening for Foot and Mouth Disease Virus Antivirals; Potency, µM (titrated, usually from 57.9 µM), most hits filed as inhibitors; FMDV antiviral cell-based qHTS; AID 1159524, 2015; actives 1.2% (n = 410,000); calls by dose curve; tested in HEK293T cells; note: read-out not given here; nearly all actives have a fitted effect of over 45% in size
HCV inh = qHTS Assay for Inhibitors of Hepatitis C Virus (HCV). Huh7.5.1 HCVcc-Cre infection, luciferase reporter, 44 h. Potency, µM (series often up to 41.8 µM), most hits filed as inhibitors. actives 3.4% (n = 340,000). AID 651820, 2012; active = well fitted inhibition curve with a large enough effect; inconclusive = small, poorly fitted or top-dose-only effect, or another doubt; inactive = no such curve, though single readings can be large or run the other way
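Reporter virus HCVcc-Cre (~0.5 moi) infects cells exposed to compound; seeding density 1,000 cells/well with 4 h settling beforehand. Luminescence, 15 sec read, taken 44 h post-infection following a 15 min RT substrate incubation.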
Cycloheximide cs = Cycloheximide Counterscreen for Small Molecule Inhibitors of Shiga Toxin; cell reporter, cycloheximide protein synthesis inhibition counterscreen; max response, %; actives 12% (n = 300,000); AID 2314, 2010; in the data active = max response mostly above about 13%, no sharp cut-off; inactive = mostly below about 14%; note: read at 38.3 µM for the half of the compounds with a filed dose
Shiga toxin inh = A qHTS for Small Molecule Inhibitors of Shiga Toxin. Vero cells, Shiga toxin protein synthesis inhibition reporter. inhibition, % at 38.7 µM. actives 9.2% (n = 290,000); in the data active = inhibition mostly above about 28%, no sharp cut-off; inactive = mostly below about 43%
Marburg entry inh = qHTS for inhibitors of binding or entry into cells for Marburg Virus | Marburg virus pseudotyped entry inhibition, cell reporter | actives 1.8% (n = 300,000) | Potency, µM (titrated, usually from 37.8 µM), most hits filed as inhibitors | AID 540276, 2011; calls by dose curve; tested in HEK293 cells
Of the large screens only hits and unclear results are named; the others gave an inactive call; ! = repeats disagree.

CCOC(=O)CSc1ncc(-c2ccccc2)cn1	none
Cc1[nH]n(-c2ccccc2)c(=O)c1C=Nc1cccc(F)c1	Shiga toxin inh 57.1
CCCCOC(=S)NC(=O)c1sc2ccccc2c1Cl	none (no result: LASV entry inh)
CCOc1cc(C(=O)N=c2sccn2C)ccc1OC(F)F	HCV inh inconclusive, Cycloheximide cs 35 (no result: LASV entry inh, Marburg entry inh)
Cc1ccc(CCC(=O)Nc2ccc(Cl)cc2Cl)o1	none (no result: LASV entry inh, HCV inh, Cycloheximide cs, Shiga toxin inh, Marburg entry inh)
c1ccc2c(c1)-c1nc3ccccc3cc1C2N1CCOCC1 (stereo unspecified)	HCV inh inconclusive (no result: Cycloheximide cs, Shiga toxin inh)
C1CSC2(N1)C1CC3CC(C1)CC2C3 (stereo unspecified)	none
Cc1nnc(NC(=O)CSc2nccn2Cc2ccc(Cl)cc2)s1	none (no result: HCV inh, Cycloheximide cs, Shiga toxin inh, Marburg entry inh)
O=C(CCN1C(=O)CSC1=O)Nc1ccc(Br)cc1	none
C=CCNC(=O)C1CC(=O)N(c2ccc(OCC(=O)Nc3ccccc3)cc2)C1 (stereo unspecified)	Cycloheximide cs 30, Shiga toxin inh 48
Cc1cc(C)n(CCN(C)c2nc3nonc3nc2N2CCCCC2)n1	LASV entry inh inconclusive
CCOc1ccc(-n2ccnc(SCC(=O)Nc3ccc(OC)cc3OC)c2=O)cc1	HCV inh 8.9µM, Marburg entry inh inconclusive (no result: Cycloheximide cs, Shiga toxin inh)
CC(NC(=O)[C@H](NC(=O)[C@@H]1Cc2ccccc2CN1)c1ccccc1)c1ccccc1 (stereo partly specified)	none (no result: LASV entry inh, Marburg entry inh)
COc1ccccc1NC(=O)c1sc2nc(Cc3ccccc3)cc(C(F)(F)F)c2c1N	HCV inh inconclusive
C=CCOC(=O)C(C(=O)CC)[C@@H](NC(=O)OC)c1ccc(F)cc1 (stereo partly specified)	none (no result: LASV entry inh, FMDV inh, HCV inh, Cycloheximide cs, Shiga toxin inh)
O=C(Nc1ccc(-n2cccn2)cc1)C1CCN(Cc2ccccn2)CC1	none (no result: HCV inh)
COCCNC(=O)[C@@]1(C)C=C[C@@H](Cc2ccccc2)N1C(=O)c1ccccc1	Cycloheximide cs 20.5, Shiga toxin inh 28.3 (no result: LASV entry inh, Marburg entry inh)
CC(C)OCCCNC(=O)c1ccccc1NC(=O)C1=CSCCO1	none (no result: LASV entry inh, Marburg entry inh)
CCCCCCCc1nc2c(=O)n(C)c3ccccc3c2o1	none
O=C(Cn1c(C(F)(F)F)nc2ccccc21)c1ccc(Br)cc1	LASV entry inh inconclusive, Marburg entry inh inconclusive
CCOC(=O)C1(Cc2cccc(Cl)c2)CCCN(C(=O)CCC(=O)N(C)C)C1 (stereo unspecified)	none (no result: LASV entry inh, Marburg entry inh)
Cc1ccc(S(=O)Cc2ccc(C(=O)NCc3ccc(OC(C)C)cc3)o2)cc1 (stereo unspecified)	LASV entry inh inconclusive (no result: HCV inh, Cycloheximide cs, Shiga toxin inh, Marburg entry inh)
O=C(CCc1nnc(COc2ccccc2)o1)NCc1ccccc1	none
Cc1ccccc1-n1nnnc1SCC(C)C	HCV inh inconclusive
Cn1cc(CNC(=O)c2sc3cccc(Cl)c3c2Cl)cn1	HCV inh inconclusive
CC(=O)Nc1ccc(S(=O)(=O)N(C#N)c2nc(N(C)C)nc(N(C)C)n2)cc1	Marburg entry inh inconclusive (no result: Shiga toxin inh)
COc1ccc(C(Nc2ccccc2)P(=O)(Oc2ccccc2)Oc2ccccc2)cc1 (stereo unspecified)	Cycloheximide cs 28, Shiga toxin inh 56
COC(=O)C=CC(=NNc1ccccc1)c1ccccc1	HCV inh 22µM, Marburg entry inh inconclusive (no result: Cycloheximide cs, Shiga toxin inh)
CC(=O)Nc1ccc(C2=NNC(=NCC3CCCO3)SC2)cc1 (stereo unspecified)	none
COc1ccc(C(=O)NN)cc1	Cycloheximide cs 23.8
CC(=O)Oc1[nH]c(=O)c2cccc3c2c1CCC3	none (no result: LASV entry inh, HCV inh, Cycloheximide cs, Shiga toxin inh, Marburg entry inh)
CC1CCc2nc(NC(=O)CN3CCN(Cc4ccc5c(c4)OCO5)CC3)sc2C1 (stereo unspecified)	FMDV inh inconclusive, HCV inh 32µM, Marburg entry inh inconclusive
COc1cc(OC)cc(C(=O)Nc2cccc(NC(=O)c3cccs3)c2)c1	none (no result: LASV entry inh, HCV inh, Cycloheximide cs, Shiga toxin inh, Marburg entry inh)
Cc1ccc(N2C(=O)c3ccc(N)cc3C2=O)cc1C	Cycloheximide cs 30.8, Shiga toxin inh 118.7
CCCCCCC1C(C#N)=C(N)OC2=C1C(=O)CCC2 (stereo unspecified)	none (no result: LASV entry inh, Marburg entry inh)
COC(=O)c1ccc(OS(=O)(=O)N(C)C)cc1	Cycloheximide cs 53.6, Shiga toxin inh 98.7 (no result: LASV entry inh, Marburg entry inh)
Oc1ccc(N=C/C=C/c2cccc(Br)c2)cc1-c1nc2ccccc2s1	LASV entry inh inconclusive, HCV inh inconclusive, Cycloheximide cs 32, Marburg entry inh inconclusive
O=C(NOC(=O)c1ccccc1F)c1ccc(OC(F)F)cc1	Marburg entry inh inconclusive
COc1ccc(C(=O)N/C(=C\c2cccs2)c2nc3ccccc3[nH]2)cc1OC	Cycloheximide cs 22, Shiga toxin inh 98
CCN(c1nc(N)c(C(=O)N=C(N)N)nc1Cl)C(C)C	LASV entry inh inconclusive, HCV inh inconclusive, Marburg entry inh 14.1µM (no result: Cycloheximide cs, Shiga toxin inh)
CCNC(=O)COC(=O)c1ccc(-c2nc3ccccc3s2)s1	Cycloheximide cs 34, Shiga toxin inh 99 (no result: LASV entry inh, Marburg entry inh)
CC(C)(C)OC(=O)N1Cc2ccccc2C[C@H]1C(=O)NC1CCCC1	Marburg entry inh inconclusive
CCOc1ccc(C(=O)C[n+]2cccc3cc(C)ccc32)cc1	LASV entry inh inconclusive, HCV inh inconclusive, Marburg entry inh 7.08µM
Cc1ccsc1CN(C(=O)c1ccc(OCC(C)C)cc1)C1CCS(=O)(=O)C1 (stereo unspecified)	LASV entry inh 8.9µM (no result: HCV inh, Cycloheximide cs, Shiga toxin inh)
CCSC1=N/C(=C\c2ccc(OC)cc2)C(=O)N1	LASV entry inh inconclusive, HCV inh inconclusive, Cycloheximide cs 28, Shiga toxin inh 46
Cc1ccc(NC(=O)Cn2cnc3c(cnn3C(C)(C)C)c2=O)cc1	none
Cc1c(Cl)cccc1NC(=S)NC(=O)c1cncc(Br)c1	LASV entry inh 3.16µM (no result: Cycloheximide cs, Shiga toxin inh)
COc1ccc(-c2ccc(NC(=O)c3ccco3)cc2)nn1	LASV entry inh inconclusive, FMDV inh 11µM, Marburg entry inh inconclusive (no result: Cycloheximide cs, Shiga toxin inh)
COc1ccc(-c2nn(-c3ccccc3)cc2/C=N/N=C(N)N)cc1OC	LASV entry inh inconclusive, FMDV inh inconclusive, HCV inh inconclusive, Marburg entry inh 10µM
CC(C)(C)SCCNC(=O)COc1ccc(Cl)cc1	Cycloheximide cs 11 (no result: FMDV inh)
COC(=O)Nc1sc2c(c1C(N)=O)CCCCCC2	LASV entry inh inconclusive
COc1ccc([N+](=O)[O-])cc1NC(=O)c1cccs1	HCV inh 11.2µM
CC(=O)C(=Nc1ccc(Cl)cc1Cl)NNc1cccc(Cl)c1	LASV entry inh 10µM, HCV inh 10µM, Marburg entry inh inconclusive
CCN1CCN(Cc2ccc(OCc3ccccc3)c(OC)c2)CC1	Cycloheximide cs 49, Shiga toxin inh 105 (no result: FMDV inh)
